Inhibition data for 89 compounds are collected here from PubChem BioAssay AID485270 (The Scripps Research Institute Molecular Screening Center, 2010).

“And” between values parts separate entries of the source, which are not always exact repeats. Equal values may be shown once. Among all 330,000 compounds or so, about 5,800 (1.8%) were called active. Shown is part of a subset that was picked to be rich in actives. Values without a mark were called inactive. Cut-off read from the data, not from the text of the source: active = inhibition mostly above about 38% (no sharp cut-off); inactive = mostly below about 40%.

Sequence of Orexin/Hypocretin receptor type 1 (Homo sapiens) (O43613 whole entry, looked up): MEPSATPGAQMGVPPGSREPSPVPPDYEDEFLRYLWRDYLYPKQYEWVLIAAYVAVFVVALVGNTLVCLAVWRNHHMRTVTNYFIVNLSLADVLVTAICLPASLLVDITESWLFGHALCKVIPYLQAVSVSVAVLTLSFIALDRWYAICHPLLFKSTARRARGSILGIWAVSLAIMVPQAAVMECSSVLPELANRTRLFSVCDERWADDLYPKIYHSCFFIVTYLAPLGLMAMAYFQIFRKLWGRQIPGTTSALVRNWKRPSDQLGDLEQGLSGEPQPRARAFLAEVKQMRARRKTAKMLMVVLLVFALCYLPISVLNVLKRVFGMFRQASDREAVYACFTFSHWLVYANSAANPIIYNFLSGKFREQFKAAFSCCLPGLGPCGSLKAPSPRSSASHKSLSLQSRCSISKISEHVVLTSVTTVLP

This test addresses Orexin/Hypocretin receptor type 1 (Homo sapiens) (UniProt O43613). The experiment in a line: blocks the human orexin 1 receptor (AID 485270).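 Note: 0% = agonist challenge alone and 100% = reference antagonist.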 The conditions noted are these: OX1R-expressing cells, FRET antagonist read-out; at 6.6 µM; stronger effect = higher value.
The inhibition is the relative decrease from the control value, in per cent. `COc1ccc(NC(=O)C2CCCN(S(=O)(=O)c3cccc4cccnc34)C2)cc1` (centres undefined): the inhibition is 4.36%. To `O=C(COC(=O)c1cc[n+]([O-])cc1)Nc1ccc(Cl)c(C(F)(F)F)c1` belongs 8.49%; to `O=c1c2cc(-c3ccccc3)sc2nc2n1N=C(c1cccs1)CS2`, 49.2% (active); to `Cc1nnsc1C(=O)N/N=C/c1ccccc1Cl`, 3.68%. To `CC[C@@H]1CCCCc2ccccc2[C@@H](C(=O)C[C@H](O)CC(C)=O)OC1=O` belongs 5.92%; to `COc1ccc(-n2c(C)cc(C(=O)COC(=O)c3cc(OC)c(OC)cc3NC(=O)c3cccs3)c2C)cc1`, 1.91%; to `Cc1cc(=O)oc(C)c1C(=O)NCc1ccc(F)cc1`, 19.4%. For `CN[C@H](C(=O)NC[C@H]1O[C@@H](n2cnc3c(N)ncnc32)[C@H](O)[C@@H]1O)[C@@H](C)OCc1ccccc1`, the inhibition is 5.21%. To `CC(=O)N1CCCc2cc(S(=O)(=O)N3CCCC(C(=O)NCc4ccc(Cl)cc4)C3)ccc21` (centres undefined) belongs 10.5%; to `COc1ccc(CNC(=O)COC(=O)C(CCSC)N2C(=O)c3ccccc3C2=O)cc1` (centres undefined), 9.55%. To `CC1CCCCC12NC(=O)N(CC(=O)OCc1c(F)cccc1Cl)C2=O` (centres undefined) belongs 11.8%. To `Cc1ccccc1S(=O)(=O)N1[C@@H](c2cccc(Cl)c2)C(C(=O)O)=CC[C@H]1c1ccc(Cl)cc1` belongs 90.2% (active); to `COc1ccc2oc(=O)c(C(=O)N3CCCC3)cc2c1`, 0.49%; to `Cc1ccc(C(=O)Nc2ccccc2-c2ccccc2)cc1S(=O)(=O)Nc1ccccc1`, 5.71%.

Take `Cc1cccc(C(=O)N[C@H](C(=O)NCc2cccs2)C(C)C)c1`: the inhibition was 11.5%. `CCC(=C/c1sc2ccc3ccccc3c2[n+]1C)/C=C1\Sc2ccc3ccccc3c2N1C`: the inhibition is 42.8% (active). To `CCCC(CNC(=O)COC(=O)C1=NNC(=O)CC1)c1ccc(Cl)cc1Cl` (centres undefined) belongs 9.27%. As to `O=C(O[C@@H]1[C@H](Cc2ccccc2)NS(=O)(=O)[C@H]2C[C@@H]3C=C[C@]12O3)c1ccccc1Br`, the inhibition is 52.4% (active). Take `COc1ccc(Nc2oc(-c3ccccc3Cl)nc2C#N)cc1`: the inhibition was 29.4%.

As to `CC(=O)C[C@H](O)CC(=O)[C@@H]1OC(=O)[C@@H](C)C/C=C\Cc2ccccc21`, the inhibition was 0.77%.

For the compound `Cc1ccc(-c2noc(CSc3nnc(-c4ccccc4)n3C)n2)cc1`, the inhibition was 14.3%. Regarding `CCCCNC(=O)C(C)N(CCN(C)C)C(=O)CCCN1C(=O)NC(c2ccc(Cl)cc2)C(C(=O)OCc2ccccc2)=C1C` (centres undefined), the inhibition is 13.9%. For `Cc1ccnc(-n2sc3ccccc3c2=O)n1`, the inhibition was 15.6%. To `S=c1[nH]nc(-c2cc(-c3ccccc3)n[nH]2)n1/N=C/c1c2ccccc2cc2ccccc12` belongs 117% (active); to `CC(NC(=O)COC(=O)CCC(=O)c1ccc(Cl)cc1)c1ccccc1` (centres undefined), 10.1%; to `C#CCOCCOCCOCCNc1nc(N2CCN(C(=O)[C@H](CCCN=C(N)N)n3cc(C(N)[C@@H](C)CC)nn3)CC2)nc(N2CCN(C(=O)[C@H](CO)n3cc([C@@H](N)C(C)C)nn3)CC2)n1` (some centres undefined), 1.49%. To `COc1ccc(-c2cc(C(=O)N(C)Cc3ccc(OC)c(OC)c3OC)c3ccccc3n2)cc1OC` belongs 39.4%. Take `Cc1ccc2occ(/C=N/NC(=O)c3ccccc3C)c(=O)c2c1`: the inhibition was 11.9%. Regarding `Cc1ccc(S(=O)(=O)NNC(=O)Nc2cccc3ccccc23)cc1`, the inhibition was 21.8%. For `CC(C)(C)OC(=O)C[C@@H]1C/C=C\C[C@@H](CC(=O)N[C@@H](CO)Cc2ccccc2)C(=O)N2CCC[C@H]2COC1=O`, the inhibition was 16.2%.

In the case of `COc1ccc(C(=O)C(C)OC(=O)c2cccc(S(=O)(=O)Nc3c(C)n(C)n(-c4ccccc4)c3=O)c2)cc1` (centres undefined), the inhibition was 41.2% (active).

For `O=C(COc1cccnc1[N+](=O)[O-])Nc1ccc(Cl)cc1F`, the inhibition was 9.99%.

As to `C[N+](C)(CCCCCC[N+](C)(C)CCCN1C(=O)c2cccc3cccc(c23)C1=O)CCCN1C(=O)c2cccc3cccc(c23)C1=O`, the inhibition is 68.8% (active). Take `COc1ccc(CCNC(=O)COC(=O)c2ncc(Cl)c(Cl)c2Cl)cc1OC`: the inhibition is 9.72%.

For the compound `COc1ccccc1-c1nnc2n1N=C(c1ccc(OC(F)F)c(OCC3CC3)c1)CS2`, the inhibition was 9.14%. To `CSc1ncccc1C(=O)Nc1cccc(S(=O)(=O)N2CCOCC2)c1` belongs 9.4%. To `O=C(C1CCCN(S(=O)(=O)c2ccc([N+](=O)[O-])cc2)C1)N1CCCCC1` (centres undefined) belongs 66.7% (active). In the case of `O=C(Nn1cnnc1)c1ccc([N+](=O)[O-])cc1`, the inhibition was 22.3%. To `Cc1ccc(S(=O)(=O)N2CCN(C(=O)Cn3c(=O)cnc4ccccc43)CC2)c(C)c1` belongs 16.2%. For `O=C(Cc1ccc2c(c1)CCCC2)Nc1ccccc1Cl`, the inhibition was 6.59%. For the compound `COc1ccc(S(=O)(=O)Nc2ccccc2C(=O)N2CCCC2)cc1C`, the inhibition was 15.3%.

With `COC(=O)c1sccc1NC(=O)COc1ccc(Cl)cc1`, the inhibition is 19.5%. To `O=C(O)C(NS(=O)(=O)c1cccc2nsnc12)c1ccccc1` (centres undefined) belongs 40.5%; to `CC(C)N(C(=O)[C@H]1C[C@H](CC(=O)NC(C)(C)C)C(=O)N2CCc3c([nH]c4ccc(Cl)cc34)[C@]12C)C(C)C`, 8.54%; to `O=C(CC1SCCNC1=O)Nc1ccc(Cl)c(Cl)c1` (centres undefined), 10.1%. To `Nc1nc(COC(=O)CCC(=O)c2ccc(Cl)cc2)nc(Nc2ccccc2)n1` belongs 37.4% (active). `Cc1ccc(C(=O)C[n+]2cc(-c3ccccc3)n3c2CCCCC3)cc1`: the inhibition is 9.82% and 16.5%.

Regarding `N#C/C(=C1\CCCN1)c1nc(-c2ccccc2)cs1`, the inhibition is 84.1% (active). To `COc1ccc2nc3n(c(=O)c2c1)-c1cc(C)ccc1C(=O)NC3Cc1ccc(O)cc1` (centres undefined) belongs 4.12%; to `N#Cc1c(NCCO)ccc([N+](=O)[O-])c1NCCO`, 49.8% (active); to `O=C(Cc1cccs1)NCc1cccc(C(F)(F)F)c1`, -2.11%. Take `COc1ccc2c(Cl)c(C(=O)NCc3ccco3)sc2c1`: the inhibition was 5.49%. To `CCc1noc(C)c1C(=O)Nc1nc2ccc(OC)cc2s1` belongs 25.1%; to `CC(C)(C)NS(=O)(=O)NC(=O)C1=C(N2CCCC2)COC1=O`, -2.54%. To `CC(=O)c1cccc(NC(=O)C2CCCN(S(=O)(=O)c3cccc4nonc34)C2)c1` (centres undefined) belongs 24.2%; to `Cc1ccsc1C(=O)NCCc1ccco1`, 7.13%. With `Cc1ccc(C)c(NS(=O)(=O)c2c(C)[nH]c(C)c2C(=O)N2CCCCC2)c1`, the inhibition is 49.2% (active).

Take `COc1cc(C(=O)NCC(=O)N2CC=C(c3ccccc3)CC2)cc(OC)c1OC`: the inhibition was 13.7%. `Nn1c(SCC(=O)Nc2ccc3c(c2)CCC3)nnc1C1CC1`: the inhibition was 10.2%. To `Cc1ccc(NC(=O)c2ccc(Cl)nc2)cc1S(=O)(=O)N1CCOCC1` belongs 5.02%.

Regarding `O=C(C1CC1)N1N=C2CCCCC2C1(O)C(F)(F)F` (centres undefined), the inhibition is 5.9%. To `O=C(Nc1ccc(C(=O)N2CCCCC2)cc1)c1cccc([N+](=O)[O-])c1` belongs 4.33%; to `CC1CCN(S(=O)(=O)c2ccc(NC(=O)C3CC(=O)N(c4ccccc4)C3)cc2)CC1` (centres undefined), 25.5%. To `COc1ccc2sc(-c3ccc(N(C)C)cc3)c(C#CCO)c2c1` belongs 50.3% (active); to `C[C@@H]1CN([C@@H](C)CO)C(=O)c2cc(NC(=O)C3CC3)ccc2O[C@H]1CN(C)C`, 1.14%.

With `O=C(CCNC(=O)c1ccccc1Cl)NN=Cc1ccco1`, the inhibition was 9.66%.

As to `COc1cc(C(=O)OCc2ccc([N+](=O)[O-])cc2)cc(OC)c1OC`, the inhibition was 14.5%. For the compound `c1csc(-c2cn3c(n2)SCC3)c1`, the inhibition was 2.55%. To `CCN(CC)c1ccc(C(=O)c2cnc(/N=C/N(C)C)s2)cc1` belongs 66.5% (active); to `NS(=O)(=O)c1ccc(CCNC(=O)c2ccc(Cl)cc2[N+](=O)[O-])cc1`, 26.8%. To `CC(C#N)OC(=O)c1cccnc1SCC(=O)Nc1ccc2c(c1)OCO2` (centres undefined) belongs 8.21%; to `Cc1cc(NC(=O)CSc2nnnn2-c2ccc(F)cc2)no1`, 10.1%. On to `CC(=O)Oc1ccc2c(c1)C(=O)c1ccccc1C2=O`, for which the inhibition is 30.9% (active). As to `CN(C(=O)CSc1cccc[n+]1[O-])C1CCCCC1`, the inhibition is 1.33%. To `CCOC(=O)[C@H]1[C@H]2COc3ccccc3[C@@H]2N2C(=O)CN(Cc3ccccc3)C(=O)[C@@]12C` belongs 11.5%; to `COc1ccc(CCNC(=O)C(=O)NCC2CCCN2S(=O)(=O)c2cccs2)cc1OC` (centres undefined), 17.3%. For `Cc1n[nH]c(=O)c2c(NC(=O)CSc3ccccc3F)oc(C)c12`, the inhibition is 15.6%. As to `CN1CCN(/N=C/c2ccc(-c3ccc([N+](=O)[O-])cc3)o2)CC1`, the inhibition was 83.2% (active). To `COc1ccc(C(=O)COC(=O)c2c(C)noc2C)cc1Cl` belongs 3.93%; to `O=C(Cc1ccccc1)n1nc(-c2ccccc2)nc1NCc1ccco1`, 16.1%; to `Cc1ccc(NC(=O)C2CC2)cc1S(=O)(=O)N1CCOCC1`, 5.49%. To `O=C(COC(=O)Cc1ccc([N+](=O)[O-])cc1)NC1CCCCCC1` belongs 2.43%. With `C[C@@H]1C(c2ccc(F)cc2)=NN(c2ccc(Br)cc2)[C@H]1C(=O)N1CCOC1=O`, the inhibition is 13.5%. With `C=CC[C@@H](Cc1ccc(F)cc1)C(=O)OC[C@H]1CCCN1C(=O)[C@H](CC=C)CC(=O)N(CCO)Cc1ccccc1`, the inhibition was 5.09%. Turning to `CC(NC(=O)COC(=O)c1ccc2ccccc2n1)c1ccccc1` (centres undefined), the inhibition is 15.5%. `COCCn1c(C)cc(C(=O)CN2c3cccc4cccc(c34)S2(=O)=O)c1C`: the inhibition is 24.1%.

Consider `C[C@H](CO)N1C[C@H](C)[C@@H](CN(C)S(=O)(=O)c2ccc(F)cc2)Oc2ccc(NC(=O)CCC(F)(F)F)cc2C1=O`, for which the inhibition is 9.27%. To `O=C(Cc1c(F)cccc1Cl)Nc1ncc([N+](=O)[O-])s1` belongs 43.1% (active); to `Cc1cccc(-c2nc3ccc(C(=O)NCCN4CCN(C)CC4)cc3nc2-c2cccc(C)c2)c1`, 17.7%.
